# Source: the supplement of paper PMC10670038
# Where a name gives a salt, the structure may show the parent alone. ± gives the standard deviation of the averaged measurements. The full ranking holds about 2,000 compounds; the median of “relative cell viability vs DMSO, compound alone” is about 1.1, and the lowest 2% start at about 0.29. The full list was thinned out, with the lowest values kept by preference.
# Test system: TE10
# Test: relative cell viability vs DMSO, compound alone (fraction); TE10 is an esophageal squamous carcinoma line; higher = less cytotoxic
# Conditions: 2 µM; 48 h
# Experimental: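 TE10 ESCC cells (1,000/well, 384-well plates) were treated with Selleck bioactive library compounds at 2 uM alone for 48 h. Viability was read by CellTiter-Glo and expressed relative to DMSO wells. Two technical replicates (A, B).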
row,SMILES,relative cell viability
1,O=C(O)CCNC(=O)c1ccccc1 [Betamipron],1.08 ± 0.022
2,O=C(O)c1ccccc1 [Benzoic Acid],1.09 ± 0.0064
3,CN(NC(=O)CC(=O)NN(C)C(=S)c1ccccc1)C(=S)c1ccccc1 [Elesclomol (STA-4783)],0.181 ± 0.013
4,CC1(C)O[C@@H]2[C@@H](CO[C@@]3(COS(N)(=O)=O)OC(C)(C)O[C@@H]23)O1 [Topiramate],1.29 ± 0.052
5,C[C@@H]1CN(CC(=O)Nc2ccc3c(c2)Cc2cccc(-c4cc(=O)cc(N5CCOCC5)o4)c2S3)C[C@H](C)O1,1.17 ± 0.021
6,Cc1cc(C)cc(NC(=O)Cc2ccc(OC(C)(C)C(=O)O)cc2)c1 [Efaproxiral Sodium],1.11 ± 0.012
7,O=C(Nc1cc(C(F)(F)F)cc(C(F)(F)F)c1)c1cc(Cl)ccc1O,0.18 ± 0.0024
8,O=C(Nc1ccccc1)c1ccccc1O [Salicylanilide],1.07 ± 0.059
9,CC(ONC(=O)c1cc(C(F)(F)F)cc(C(F)(F)F)c1)C(=O)Nc1ccc(Cl)cc1 (stereo not given),1.07 ± 0.024
10,C=CC(=O)Nc1cccc(Oc2nc(Nc3ccc(N4CCN(C)CC4)cc3)ncc2Cl)c1,0.758 ± 0.011
11,C[C@H]1O[C@@H](O[C@H]2[C@@H](O)C[C@H](O[C@H]3[C@@H](O)C[C@H](O[C@H]4CC[C@@]5(C)[C@H](CC[C@@H]6[C@@H]5C[C@@H](O)[C@]5(C)[C@@H](C7=CC(=O)OC7)CC[C@]65O)C4)O[C@@H]3C)O[C@@H]2C)C[C@H](O)[C@@H]1O [Digoxin],0.603 ± 0.013
12,Nc1nc(=O)n([C@@H]2CS[C@H](CO)O2)cc1F [Emtricitabine],1.06 ± 0.076
13,CCn1c2ccccc2c2cc(Nc3ccnc(NCCCN4CCOCC4)n3)ccc21,1.2 ± 0.076
14,COc1ccc(-c2nc(N3CCOCC3)c3sc(CN(C)c4ncc(C(=O)NO)cn4)cc3n2)cn1,0.0746 ± 0.0025
15,CS(=O)(=O)N1CCN(Cc2cc3nc(-c4cccc5[nH]ncc45)nc(N4CCOCC4)c3s2)CC1,0.483 ± 0.0077
16,Cc1c(CN2CCN(C(=O)[C@H](C)O)CC2)sc2c(N3CCOCC3)nc(-c3cnc(N)nc3)nc12,0.317 ± 0.021
17,C[C@@H](Oc1ccc2[nH]nc(/C=C/c3cnn(CCO)c3)c2c1)c1c(Cl)cncc1Cl,0.712 ± 0.01
18,Cc1nc(Nc2n[nH]c3c2CN(C(=O)N[C@H](CN(C)C)c2ccccc2)C3(C)C)c2sccc2n1,0.789 ± 0.037
19,COc1cccc2cc(-c3nc([C@H]4CC[C@H](C(=O)O)CC4)n4ncnc(N)c34)[nH]c12,0.667 ± 0.0089
20,Cc1cc(N2CCOCC2)ccc1Nc1nc(NC2CCCCC2)c2[nH]cnc2n1,1.098 ± 0.0034

row,SMILES,relative cell viability
1,Cc1cccc(CC(=O)N2CCc3c2ccc(-c2cn(C)c4ncnc(N)c24)c3F)n1,1.01 ± 0.047
2,CCCCCCCCCCCCCCCC(=O)OCC(O)C1OC(=O)C(O)=C1O [L-Ascorbyl 6-palmitate],1.14 ± 0.031
3,OCc1c[nH]c2ccccc12 [Indole-3-carbinol],1.14 ± 0.048
4,O=C(/C=C/c1ccc(CN(CCO)CCc2c[nH]c3ccccc23)cc1)NO [LAQ824 (Dacinostat)],0.0682 ± 0.006
5,O=C(O)CCCc1c[nH]c2ccccc12 [3-Indolebutyric acid (IBA)],1.1 ± 0.024
6,CCc1c(O)cc(O)c(C(=O)c2ccc(OCCN3CCOCC3)c(OC)c2)c1CC(=O)N(CCOC)CCOC,0.546 ± 0.009
7,CC(C)/N=c1\cc2n(-c3ccc(Cl)cc3)c3ccccc3nc-2cc1Nc1ccc(Cl)cc1 [Clofazimine],0.929 ± 0.062
8,CC(C)CC(N)=O [Isovaleramide],1.1 ± 0.057
9,CN1CCc2c(c3ccccc3n2Cc2ccc(C(=O)NO)cc2)C1 [Tubastatin A],1.14 ± 0.023
10,CN1CCc2c(c3ccccc3n2Cc2ccc(C(=O)NO)cc2)C1 [Tubastatin A HCl],0.9558 ± 0.0063
11,COc1cc(C(=O)NS(=O)(=O)c2ccccc2C)ccc1Cc1cn(C)c2ccc(NC(=O)OC3CCCC3)cc12 [Zafirlukast],1.03 ± 0.033
12,Cn1cc(CNCC2CCN(c3ncc(C(=O)NO)cn3)CC2)c2ccccc21,0.078 ± 0.0008
13,CCOc1ccc2nc3cc(N)ccc3c(N)c2c1 [Ethacridine lactate monohydrate],1.033 ± 0.0023
14,CCN(CC)CCCCNc1ncc2cc(-c3cc(OC)cc(OC)c3)c(NC(=O)NC(C)(C)C)nc2n1,1.23 ± 0.029
15,NC1CC1c1ccc(-c2cccc(O)c2)cc1 (stereo not given),1.09 ± 0.03
16,N[C@@H]1CCCN(c2c(/C=C3\SC(=O)NC3=O)cccc2-c2ccccc2)C1,1.03 ± 0.047
17,CN(C)c1cccc(-c2c3c(=O)n(-c4ccccc4Cl)[nH]c3cc(=O)n2C)c1,0.959 ± 0.036
18,CNC(=O)[C@H](Cc1ccccc1)NC(=O)[C@H](CC(C)C)[C@H](CSc1cccs1)C(=O)NO [Batimastat (BB-94)],0.884 ± 0.076
19,Nc1ccccc1NC(=O)c1cnccn1,1.11 ± 0.037
20,CC(C)C[C@H](NC(=O)[C@H](Cc1ccccc1)NC(=O)c1cnccn1)B(O)O [Bortezomib (PS-341)],0.09 ± 0.011
